Sampled rows, rich in hits. Any-hit rate of the full collection: about 6.1%.
DRD3 antagonist – D3 dopamine receptor (human) antagonism | D3R cells, DiscoveRx beta-arrestin luminescence, antagonist mode; stronger effect = lower value | max response, negative = inhibition, % | actives 2.5% (n = 360,000) | AID 652054; in the data active = max response below about -50%; inconclusive = no clear call, values can overlap the other calls; also: % is scaled to controls: 0 for no effect and ±100 for the full control effect
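Cells expressing the human receptor were seeded at 1500 cells/well, incubated overnight at 37 degrees C in 5% CO2, then exposed to library compounds with dopamine controls for 90 minutes at 37 degrees C before luminescent detection.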
D1 antag – antagonists of human D1 dopamine receptor; P21728; HEK293 TREx D1 cells, calcium flux, dopamine EC80; stronger effect = lower value; activity change, negative = inhibition, % at 10 µM; actives 3.2% (n = 360,000); in the data active = activity change below about -30%; also: % is scaled to controls: 0 for no effect and ±100 for the full control effect
Target sequence (P21728 whole entry, looked up): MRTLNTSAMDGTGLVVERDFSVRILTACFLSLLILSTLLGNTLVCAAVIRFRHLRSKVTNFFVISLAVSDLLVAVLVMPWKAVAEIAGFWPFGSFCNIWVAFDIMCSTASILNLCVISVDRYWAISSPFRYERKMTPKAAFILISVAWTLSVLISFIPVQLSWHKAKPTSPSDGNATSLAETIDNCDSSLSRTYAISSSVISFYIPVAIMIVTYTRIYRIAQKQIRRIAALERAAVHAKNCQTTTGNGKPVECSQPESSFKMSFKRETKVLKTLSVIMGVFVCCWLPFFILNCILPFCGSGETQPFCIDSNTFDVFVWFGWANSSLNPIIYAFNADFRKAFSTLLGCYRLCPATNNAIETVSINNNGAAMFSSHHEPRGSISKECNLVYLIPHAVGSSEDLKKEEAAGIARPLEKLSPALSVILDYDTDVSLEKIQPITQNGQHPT
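Calcium flux readout: force-coupled, inducible Hek293 Trex D1 line, cells induced overnight at 30 C with tetracycline, dye-loaded 30–90 min at RT. Antagonism scored against EC80 dopamine challenge given 180 s after compound.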
D1 agonist – activates the human D1 dopamine receptor; P21728; HEK293 T-REx D1 cells, calcium flux, agonist mode; activation, % at 2 µM; actives 1% (n = 360,000); in the data active = activation above about 30%; also: 0% is about no effect
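Inducible HEK293 T-REx D1 cells, force-coupled to calcium signalling, were plated at 4000 cells/well with tetracycline and held overnight at 30 C. After no-wash calcium dye loading, compound-evoked calcium rise over 180 s flagged agonists.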
DRD3 agonist – D3 dopamine receptor (human) agonism; actives 0.58% (n = 410,000); max activation, %; D3R DiscoveRx beta-arrestin cells, luminescence, 90 min; AID 652048; in the data active = max activation above about 30%; also: 0% is about no effect
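Cells at 1500/well, incubated overnight, then treated with pinned compounds (dopamine as control) for 90 min at 37 degrees C. DiscoveRx reagent added for 30 - 60 minutes at room temperature; luminescence read.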
D1 PAM – enhances dopamine response at the human D1 receptor | P21728 | HEK293 TREx D1 cells, calcium flux, dopamine EC20 potentiation | potentiation, % at 10 µM | actives 0.036% (n = 360,000) | AID 504651; in the data active = potentiation above about 30%; also: 0% is about no effect
* hit, by the source's call; ? = inconclusive; . = no result shown.

SMILES	DRD3 antagonist	D1 antag	D1 agonist	DRD3 agonist	D1 PAM
Nc1nonc1-n1nnc(C(=O)N/N=C/c2ccoc2)c1CSc1ccc(Cl)cc1	-6.7	-39.7*	-0.5	-4.4	-6.4
c1cc2c(c(CC3CO3)c1CC1CO1)OCCOCCOCCOCCO2 (centres undefined)	0.3	.	.	11.6	.
COc1ccc(OCc2cc(C(=O)N(C)CC3CCCCO3)no2)c(Cl)c1 (centres undefined)	12.2	3.1	2.1	-4.8	0.5
COCCN(Cc1ccccc1)C(=S)Nc1ccc(Cl)cc1	-5.5	-36.2*	4.3	-5.7	-10.4
CCSc1nc2n(n1)C(c1ccc(Cl)cc1Cl)C(C(=O)Nc1ccccc1C)=C(C)N2 (centres undefined)	.	-33.8*	0.3	-5.2	-5.5
O[C@@H](CNC[C@H](O)[C@H]1CCc2cc(F)ccc2O1)[C@@H]1CCc2cc(F)ccc2O1	.	.	.	-19.7	.
COC(=O)C1=C(C)N(Cc2ccccc2)C(=NCc2cccc(Cl)c2)N[C@H]1c1cccc(F)c1	-2.1	-3.8	31.7*	13.7	-0.3
CCCOC(C(=O)OC1CCN(C)CC1)(c1ccccc1)c1ccccc1	.	.	.	-19.9	.
CCc1ccc(CNC(=O)CN2CCSc3ccccc32)cc1	.	0.8	4.1	-1.5	0.2
COc1cccc(C(c2nnnn2C(C)(C)C)N2CCN(C/C=C/c3ccccc3)CC2)c1OC (centres undefined)	-101.7*	.	.	-20.7	.
CCSC1=C(C#N)C(c2ccc(OC)c(OC)c2)CC(=O)N1 (centres undefined)	23.3	0.1	5.7	2.6	-3.1
N#Cc1ccccc1NC(=O)CSc1cn[nH]n1	5.7	-2.2	2.6	7.9	1.4
CN(CCN1CCc2ccccc2C1)Cc1nc(-c2ccc3c(c2)OCO3)no1	-70.3*	-26.1	4.8	-20.0	-7.5
Cc1cc(C)nc(SCC(=O)OCC(=O)Nc2nc3ccccc3s2)n1	-10.3	-5.7	31.3*	-9.9	0.5
CCSc1ccc2c(c1)N(CCCN1CCN(C)CC1)c1ccccc1S2	-86.8*	-90.7*	18.6	-84.5	-5.2
COc1ccc2c(c1)O[C@@H](c1cccc(C(F)(F)F)c1)[C@H](OC(=O)N[C@H]1CCCc3ccccc31)C2=O	.	0.1	1.3	.	-3.4
Cc1cc(F)ccc1NC(=O)C1CCCN(C(=O)c2cnn(-c3ccccc3)c2-n2cccc2)C1 (centres undefined)	.	-5.0	4.5	1.9	-2.1
CCCCOc1ccc(/C(O)=C2/C(=O)C(=O)N(Cc3cccnc3)C2c2ccncc2)c(C)c1 (centres undefined)	?	-56.3*	-0.3	5.2	-1.1
O=C(Nc1cccc(Br)c1)N1CCC(CN2CCCCCC2)CC1	.	-1.3	-0.1	-5.1	-3.8
O=C(NCCCN1CCN(c2ccccc2F)CC1)C1COc2ccccc2C1 (centres undefined)	.	-34.4*	5.6	12.6	-4.5
COc1cc(Cl)c(C)cc1NC(=O)c1nn(-c2ccc(C)cc2)c(=O)n(C)c1=O	.	-97.8*	2.7	3.7	7.9
CCC(C)N(CCNC(=O)c1ccc2c(c1)NC(=O)c1ccccc1S2)C1CCCCC1 (centres undefined)	-11.5	0.9	30.4*	-25.3	-1.7
CC(Nc1ccc(S(=O)(=O)N2CCN(C)CC2)cc1[N+](=O)[O-])c1ccccc1 (centres undefined)	14.6	-73.1*	1.1	6.2	-5.8
CC(Oc1ccc(F)cc1)C(=O)Nc1nc(-c2ccccn2)cs1 (centres undefined)	-69.2*	19.8	-1.2	-12.0	-4.0
Cc1ccc(NC(=O)c2c(C)noc2-c2snnc2C)cc1	1.8	2.5	1.7	2.0	-5.2
SMILES	DRD3 antagonist	D1 antag	D1 agonist	DRD3 agonist	D1 PAM
COc1ccc(C)cc1NC(=O)C1CC(=O)N(CCc2ccccc2)C1 (centres undefined)	-5.6	-17.4	3.0	40.2*	-2.4
COc1cc(CNc2ccc3[nH]c(=O)[nH]c3c2)ccc1OCc1ccccc1C	-17.0	-56.8*	3.4	12.0	1.9
CCc1ccccc1NC(=O)Cn1c(=O)n(-c2ccc(C)cc2)c(=O)c2c1c1cc(C)ccc1n2C	.	-9.0	1.7	-9.3	-0.9
COc1cc(C(=O)Nc2nnc(S(=O)(=O)N3CCCCCC3)s2)cc(OC)c1OC	-7.5	3.8	3.9	-12.3	-4.7
CC(C)(CO)NCc1c(OCc2ccc(Cl)cc2)ccc2ccccc12	-19.4	2.3	35.2*	-17.0	-17.6
N#C/C(=C\c1c[nH]c2ccccc12)C(=O)Nc1ncc(Cc2ccc(Cl)cc2Cl)s1	?	5.2	34.7*	1.1	-6.3
COc1ccc(C)cc1NC(=O)Cn1c(=O)cc(C)c2c(C)nn(C)c21	.	-30.8*	17.4	3.7	0.3
O=C(NCc1ccc2c(c1)OCO2)C(=O)NCC1OCCN1S(=O)(=O)c1ccc(Br)cc1 (centres undefined)	3.0	-7.2	7.7	-13.4	-5.2
COc1ccc(CCN2CC(C(=O)NCCN3CCOC3=O)CCC2=O)cc1 (centres undefined)	4.0	-4.9	-0.8	4.4	0.3
CC(=O)c1ccc(S(=O)(=O)N2Cc3ccccc3CC2C(=O)O)cc1 (centres undefined)	-12.0	26.8	2.3	3.1	6.0
Cc1cccc(C(=O)Nc2cccc(C(=O)N/N=C/c3cccc(C)n3)c2)c1	0.0	-14.1	0.4	-2.4	-3.2
O=C(CCS(=O)(=O)c1ccc(F)cc1)Nc1nc(-c2ccccn2)cs1	-0.1	1.1	5.2	-1.1	-0.2
CCOC(=O)CN1C(=O)NC2NC(=O)NC21 (centres undefined)	1.4	-4.6	2.0	2.2	-4.3
Cc1occc1-c1nnc(SCC(=O)N2CCCCC2)n1C	3.9	-2.5	1.4	5.0	-2.3
COc1ccc(CCN(C)C(=S)NC(=O)c2ccc(F)cc2Cl)cc1OC	0.3	-56.1*	4.3	3.9	-2.5
CCOC(=O)c1ccc(NC(=S)N2CCSC2c2ccc(Br)cc2)cc1 (centres undefined)	-20.8	-4.1	15.6	-7.2	22.4
CCn1cc(C(=O)O)c(=O)c2cc(S(=O)(=O)N(C)C)ccc21	-2.3	-36.8*	3.9	-10.9	-0.1
O=C(c1ccc([N+](=O)[O-])o1)N1CCN(c2nc3c(Cl)cccc3s2)CC1	0.6	-34.0*	2.6	-2.3	-8.9
OC[C@@H]1[C@@H](c2ccc(F)cc2)C(c2ccccc2)=NN1c1ccccc1	2.4	.	.	16.8	.
CCOC(=O)c1c(-c2ccccc2)oc2ccc(O)cc12	2.9	6.8	1.9	6.9	3.1
CSc1ncccc1C(=O)OCC(=O)c1cc(C)n(CC2CCCO2)c1C (centres undefined)	0.7	-33.7*	4.5	17.5	-10.4
OCC(CBr)(CBr)CBr	-54.4*	.	4.0	-5.4	-3.8
COc1nc(NC(C)C)nc(N(C#N)CN2C(=O)c3ccccc3S2(=O)=O)n1	-57.7*	24.5	0.4	-3.2	3.4
NC(=O)CC[C@@H]1NC(=O)[C@@H]2CCCN2C(=O)c2cc([N+](=O)[O-])cc(I)c2NCCC[C@@H](C(=O)NC(CC(=O)O)C(N)=O)NC1=O (some centres undefined)	0.6	-1.0	-3.5	7.8	-5.1
CC(=O)c1cccc(-c2ccnc3c2CC(C(=O)Nc2ccc(Cl)cc2)O3)c1 (centres undefined)	-60.9*	.	.	-15.4	.

Bioassay records (PubChem)
